Screening results (PubChem BioAssay)
Sampled rows, rich in hits. Any-hit rate of the full collection: about 2.5%.
PAX8 reporter – inhibitors of PAX8-driven TPO luciferase reporter, primary screen, RMG-I cells, single concentration; AID 652154, 2013; inhibition, % at 12.6 µM; 360,000 compounds, 1.2% hits; SteadyGlo, 24 h;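 active = mean replicate inhibition at least 60% with every replicate also reaching 60%; inconclusive = only one of the two criteria is met; inactive = mean below 60% and not all replicates reaching 60%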;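 also: luciferase light reporting Pax8 driven TPO promoter activity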
CFTR F508del cor – F508del CFTR correction, initial screen, CFBE line, single point; CFBE cells, YFP halide quenching; stimulated with forskolin plus potentiator P3; % fluorescence drop versus neutral controls; activity (quench increase), % at 7.58 µM; 350,000 compounds, 0.36% hits;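 active = mean added fluorescence quench of at least 8% versus neutral control, with both replicates also reaching 8%; inconclusive = only one of the mean or replicate conditions met; inactive = mean below 8% and not both replicates reaching 8%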;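 also: cells transiently co-express mutant CFTR-F508del with the halide-sensitive YFP; corrector assay measuring rescue of mutant channel to the surface after 24 h compound exposure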
HIV Env fusion – inhibitors of HIV-1 Env-driven cell-cell fusion, primary screen, HeLa-JRFL effector, CEM21 target cells, luciferase | 360,000 compounds, 1.1% hits | inhibition, % at 12.3 µM;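 active = mean replicate inhibition score of at least 50 and every replicate individually at or above 50; inconclusive = only one of the two criteria met; inactive = mean below 50 and not all replicates reaching 50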
GAA850 FXN act – FXN promoter activators, primary screen, cell-based, luciferase luminescence, HEK293 lucGAA850. HEK293 lucGAA850 FXN promoter luciferase reporter, 24 h; percent of 10 µM SAHA response. activation, % at 6 µM. 360,000 compounds, 0.56% hits;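 active = activation above the average of all compounds screened plus 3 SD, cutoff fixed separately per campaign, cut at about 7.5% in these data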
EWS-Fli block – EWS/Fli-driven NR0B1 reporter inhibitors, primary screen, A673 cells, NR0B1 luciferase, luminescence, MLPCN library; viability-normalised; inhibition, % at 12.6 µM; 350,000 compounds, 0.67% hits; AID 651661, 2012;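 active = mean inhibition of at least 50% after viability correction, with every replicate also passing that limit; inconclusive = mean reaches 50% but only one of two replicates passes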;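 also: firefly luciferase signal divided by Alamar Blue viability fluorescence both relative to DMSO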
DNA binder FP – DNA binders by acridine orange displacement, dose response, counter-screen for EWS/Fli inhibitor project, biochemical, fluorescence polarization, cherry-pick | shares compounds with EWS-Fli block | salmon sperm DNA acridine orange fluorescence polarization | AC35, µM (highest dose often 68 µM) | 640 compounds, 2% hits | AID 720586, 2013;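 active = fitted curve reaches a 35% signal fall AC35 below twice the sample's top valid tested dose, actives reach about 48 µM in these data; inactive = the rest, including activity in the rising direction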;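 also: lower polarization ratio signals compound binding to DNA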
A number is an active result; - = inactive; ? = inconclusive; . = no result given.

SMILES | PAX8 reporter | CFTR F508del cor | HIV Env fusion | GAA850 FXN act | EWS-Fli block | DNA binder FP
CCOc1ccc(C(C#N)N2CCOCC2)cc1OC (centres undefined) | - | . | - | - | . | .
CNC(=O)C1CCC(=O)N1Cc1ccccc1Cl (centres undefined) | . | . | - | - | . | .
COc1ccc2c3c([nH]c2c1)[C@H](CO)N(CC1CCOCC1)CC31CN(C(=O)C2CC2)C1 | . | - | - | . | - | .
C[C@@H]1CN([C@H](C)CO)S(=O)(=O)c2ccc(C#CC3CC3)cc2O[C@@H]1CN(C)Cc1ccccc1F | . | - | - | . | 61.5 | -
CC(=O)c1ccc(N(C(=O)Cn2nnc3ccccc32)C(C(=O)NCc2ccccc2)c2ccccn2)cc1 (centres undefined) | - | . | - | - | 62.2 | -
Cc1ccc(/C=N/Nc2ccnc3cc(Cl)ccc23)c(C)c1 | - | - | - | - | 76.4 | -
CCc1cc2c(nc1CC)CCCN2S(=O)(=O)c1ccc(F)cc1 | - | - | - | . | - | .
CC(=O)N(CC(C)C)C[C@@H]1[C@H](c2ccc(C3=CCCC3)cc2)[C@H](CO)N1C(C)=O | . | - | . | . | - | .
CO[C@@H](CCO)[C@@H](O)c1ccc(O)c(F)c1 | - | - | - | . | - | .
O=C(Cn1ccccc1=S)c1ccc(Cl)c(Cl)c1 | - | - | - | - | - | .
C[C@@H]1CN([C@H](C)CO)C(=O)Cc2cc(NC(=O)Nc3ccc(C(F)(F)F)cc3)ccc2O[C@@H]1CN(C)S(=O)(=O)c1ccc(Cl)cc1 | . | - | - | . | - | .
COCCOC(=O)N1C(=O)[C@@]2(c3cc(C#CCC(C(=O)OC)C(=O)OC)ccc31)[C@H](c1ccccc1OCCO)N1[C@H](c3ccccc3)[C@H](c3ccccc3)OC(=O)[C@H]1[C@@H]2C(=O)N1CCN(c2ncccn2)CC1 | - | - | - | . | 60.8 | -
COc1ccc(S(=O)(=O)N=Nc2c(O)[nH]c3ccccc23)cc1 | - | - | - | - | 53.3 | -
Cc1noc(C)c1C(=O)Nc1sccc1C(N)=O | - | - | - | - | 76.4 | -
C(=Cc1c[nH]c2ccccc12)c1ccc2ccccc2n1 | - | - | - | - | 67.4 | -
COc1ccc(NC(=S)N=Nc2c(O)[nH]c3ccccc23)cc1 | - | - | - | - | 55.5 | -
COc1ccc(C2=Nn3c([n+](C)c4ccccc43)SC2)cc1 | 83.8 | - | - | - | 52.7 | -
COC(=O)C(CC#Cc1ccc2c(c1)[C@]1(C(=O)N2)[C@H](c2ccc(OCCO)cc2)N2[C@H](c3ccccc3)[C@H](c3ccccc3)OC(=O)[C@H]2[C@@H]1C(=O)N1CCN(c2ncccn2)CC1)C(=O)OC | - | - | - | . | 76.2 | -
CCCCCCCC[n+]1cccc(C(=O)N(CC)CC)c1 | - | - | - | - | - | .
CC1=N/C(=C\c2ccc(OC(C)C)cc2)C(=O)N1c1ccc(C(=O)O)cc1 | - | . | - | - | - | .
CC(C)NC(=O)Nc1ccc2c(c1)C(=O)N([C@H](C)CO)C[C@H](C)[C@H](CN(C)S(=O)(=O)c1ccccc1)OCCCC[C@H](C)O2 | - | - | - | . | - | .
COc1ccc(C(=O)NCCNc2nc3cc(C)cc(C)c3cc2C#N)c(OC)c1 | - | - | - | . | 66.8 | -
CC(C)NC(=O)N(C)C[C@H]1OCCCC[C@H](C)Oc2ccc(NC(=O)c3ccncc3)cc2C(=O)N([C@H](C)CO)C[C@@H]1C | - | - | - | . | - | .
C[C@@H]1CN([C@@H](C)CO)S(=O)(=O)c2ccc(C#CC(C)(C)O)cc2O[C@H]1CN(C)Cc1ccc(-c2ccccc2)cc1 | . | - | ? | . | 75.4 | -
O=C1C(=O)N(CCS(=O)(=O)c2ccccc2)c2ccc(Cl)cc21 | - | - | - | - | 57.4 | -
COc1ccccc1-c1ccc2c(c1)O[C@@H](CN(C)Cc1ccc3c(c1)OCO3)[C@@H](C)CN([C@H](C)CO)S2(=O)=O | - | - | - | . | - | .
